Source: PubChem BioAssay (EPA / NIEHS)
Results filed as inconclusive are left out. Calls of active or inactive are those of the source. Rule for the calls: active = hit-call score of the fitted dose curve at least 0.9, where 1 is the maximum; inconclusive = response in the unintended direction; inactive = score below 0.9.

Test: TOX21_PR_BLA_Followup_Agonist_viability: Viability Assessment in the Tox21 HEK293 Progesterone Receptor (PR) Agonism Beta-lactamase Follow-Up Assay (AID 2283935);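 note: signal loss means lower viability so actives are cytotoxic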
How it was run: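 Cells were plated in medium with 2% charcoal-stripped FBS and rested 6 hr. Compounds in DMSO were then added for 16 hr at 37C, followed by the FRET substrate step and CellTiter-Glo luminescence after 30 min.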
In the case of `CC(C)(C1CCC(O)CC1)C1CCC(O)CC1` (stereo not given), the outcome is reported as “inactive”.
With `O=S(=O)(c1ccc(Cl)cc1)c1cc(Cl)c(Cl)cc1Cl` the outcome was “inactive”.
With `OC(c1ccc(Cl)cc1)(c1ccc(Cl)cc1)c1cccnc1` the outcome was “inactive”.
With `CC(C)CC(C)(c1ccc(O)cc1)c1ccc(O)cc1` the outcome was “inactive”.
For `Cc1ccccc1OP(=O)(Oc1ccccc1C)Oc1ccccc1C`, the outcome was “inactive”.
With `Nc1ccc(-c2ccccc2)cc1` the outcome was “inactive”.
With `CCOP(=S)(OCC)Oc1ccc(Cl)cc1Cl` the outcome was “inactive”.
With `CCCSP(=S)(OCC)Oc1ccc(SC)cc1` (stereo not given) the outcome was “inactive”.
For `O=S(=O)(Oc1ccc(Cl)cc1)c1ccc(Cl)cc1`, the outcome was “inactive”.
With `O=[N+]([O-])c1ccc(Nc2ccccc2)cc1` the outcome was “inactive”.
With `CCCSP(=S)(OCC)Oc1ccc(Cl)cc1Cl` (stereo not given) the outcome was “inactive”.

Test: TOX21_PR_BLA_Followup_Antagonist_viability: Viability Assessment in the Tox21 HEK293 Progesterone Receptor (PR) Antagonism Beta-lactamase Follow-Up Assay (AID 2283936);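 note: cells exposed to compound with R5020 agonist for 16 h; hits lower the luminescence signal meaning cytotoxicity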
How it was run: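 PR-UAS-bla HEK293T cells in medium with 2% charcoal-stripped FBS were treated with compounds plus R5020 for 16 hr at 37C. After the beta-lactamase read, CellTiter-Glo was added to the same wells and luminescence read after 30 min at room temperature.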
With `O=S(=O)(c1ccc(Cl)cc1)c1cc(Cl)c(Cl)cc1Cl` the outcome was “inactive”.
With `OC(c1ccc(Cl)cc1)(c1ccc(Cl)cc1)c1cccnc1` the outcome was “inactive”.
With `CC(C)CC(C)(c1ccc(O)cc1)c1ccc(O)cc1` the outcome was “inactive”.
For `Cc1ccccc1OP(=O)(Oc1ccccc1C)Oc1ccccc1C`, the outcome was “inactive”.
In the case of `Nc1ccc(-c2ccccc2)cc1`, the outcome is reported as “inactive”.
In the case of `CCCSP(=S)(OCC)Oc1ccc(SC)cc1` (stereo not given), the outcome is reported as “inactive”.
For `O=S(=O)(Oc1ccc(Cl)cc1)c1ccc(Cl)cc1`, the outcome was “inactive”.
With `O=[N+]([O-])c1ccc(Nc2ccccc2)cc1` the outcome was “inactive”.
For `CCCSP(=S)(OCC)Oc1ccc(Cl)cc1Cl` (stereo not given), the outcome was “inactive”.
